Screening results (PubChem BioAssay)
Hits are enriched below; roughly 2% of the tested compounds scored in any of these assays.
NPR1 activator: GC-A (human) enzyme activation; activation, % at 10 µM; P16066; hit rate 0.14% among 370,000; HEK293 GC-A cells, cGMP TR-FRET, EC30 ANP; 0% at EC30 ANP, 100% saturating ANP; in the data active = activation above about 40%
GC-B act: GC-B (human) receptor activation | hit rate 0.11% among 370,000 | P20594 | HEK293-GC-B cells, CNP EC30, cGMP TR-FRET; 0% at EC30 CNP, 100% saturating CNP | activation, % at 10 µM;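 active = activation at 10 µM reaching about 35% in either raw or pattern-adjusted values, limit read from the data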
ADAM10 inh: inhibitors of human ADAM10; O14672; recombinant ADAM10, EDANS/DABCYL FRET peptide cleavage, 3 h; inhibition, % at 7 µM; hit rate 0.62% among 370,000; AID 720582;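 active = inhibition above a per-campaign cutoff equal to the mean of compounds falling between control-based bounds plus 3 SD, cut at about 20% in these data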
ADAM17 inh: inhibits human ADAM17; recombinant ADAM17, EDANS/DABCYL FRET peptide cleavage; hit rate 0.83% among 370,000; inhibition, % at 6.95 µM; AID 720648; P78536;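 active = inhibition above the mean of compounds lying between control limits plus 3 SD, set per campaign, cut at about 8.5% in these data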
Target sequence (P78536 215-824 limits assumed): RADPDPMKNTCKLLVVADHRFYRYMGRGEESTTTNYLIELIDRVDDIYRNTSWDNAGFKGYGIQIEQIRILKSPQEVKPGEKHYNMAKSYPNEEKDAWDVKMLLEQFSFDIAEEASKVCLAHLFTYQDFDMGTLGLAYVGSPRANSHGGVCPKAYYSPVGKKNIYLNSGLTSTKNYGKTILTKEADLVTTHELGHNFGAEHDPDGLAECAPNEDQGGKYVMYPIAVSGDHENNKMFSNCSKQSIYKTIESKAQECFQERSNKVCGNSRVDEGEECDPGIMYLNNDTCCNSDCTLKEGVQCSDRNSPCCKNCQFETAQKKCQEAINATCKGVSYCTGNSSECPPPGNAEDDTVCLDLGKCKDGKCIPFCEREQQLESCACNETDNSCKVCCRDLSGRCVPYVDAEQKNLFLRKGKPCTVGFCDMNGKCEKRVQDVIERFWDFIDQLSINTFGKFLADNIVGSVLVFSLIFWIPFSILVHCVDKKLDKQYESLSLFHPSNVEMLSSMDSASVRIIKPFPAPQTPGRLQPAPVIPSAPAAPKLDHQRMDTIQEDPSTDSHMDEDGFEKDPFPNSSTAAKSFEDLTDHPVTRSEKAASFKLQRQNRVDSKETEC
FAS TE block: inhibitors of human fatty acid synthase thioesterase domain. P49327. recombinant FAS-TE, OMFH fluorogenic substrate, fluorescence endpoint. inhibition, % at 15 µM. hit rate 0.67% among 360,000. AID 602261;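 active = compounds whose normalised, plate-corrected inhibition of enzyme fluorescence in the single-dose primary screen is 50% or more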
FAS-TE conf: FAS thioesterase (human) inhibition, confirmation; shares compounds with FAS TE block; recombinant FAS-TE, OMFH fluorogenic substrate, fluorescence; inhibition, % at 15 µM; hit rate 45% among 2,300; AID 624325;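 active = compounds inhibiting the enzyme by at least 50% at 15 µM in any one of the replicates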
A number is an active result; 0 = inactive; - = no result given.

SMILES | NPR1 activator | GC-B act | ADAM10 inh | ADAM17 inh | FAS TE block | FAS-TE conf
O=C(Nc1ccccc1C(=O)Nc1nnc(C(F)(F)F)s1)c1ccccc1 | 0 | 0 | 0 | 0 | 53 | 46
O=C(CCc1ccccc1)N[C@H]1[C@H](OCc2ccccc2)CCC[C@@]12C(=O)N(Cc1ccccc1)c1ccccc12 | 0 | 0 | 0 | 0 | - | -
COc1ccc2cc(C3CC(c4ccco4)=NN3S(C)(=O)=O)c(Cl)nc2c1 (centres undefined) | 0 | 0 | 0 | 0 | 0 | -
Nc1c(C(=O)N2CCOCC2)cnn1Cc1ccccc1 | 0 | 0 | 0 | 0 | - | -
CN1C(=S)SC(N2OC3C(=O)N(c4ccccc4)C(=O)C3C2c2ccc(Cl)cc2)C1(C)C (centres undefined) | 0 | 0 | 0 | 0 | 69 | 0
COc1ccc(C(=O)N/C(=C/c2cccc3ccccc23)C(=O)NCCc2c[nH]c3ccccc23)cc1OC | 0 | 0 | 0 | 0 | 61 | 0
COc1ccc(C(=O)/C(C#N)=N/Nc2ccccc2[N+](=O)[O-])cc1 | 0 | 0 | 0 | 0 | 0 | -
CCOC(=O)c1ccc(-c2c(-c3ccc(OC)cc3)oc(=O)c3cc(OC)c(OC)cc23)cc1F | 0 | 0 | 0 | 0 | 57.7 | 0
COC(=O)c1cc(C(C)c2c[nH]c3ccccc23)n2ccccc12 (centres undefined) | 0 | 0 | 0 | 0 | - | -
N#CC1=C(N)NC(SCC(=O)c2ccc(Cl)cc2)=C(C#N)C12CCCC2 | 0 | 0 | 0 | 0 | 0 | -
O=C(NCc1ccc2c(c1)OCO2)C1CC(c2ccc(Cl)cc2)=NO1 (centres undefined) | 0 | 0 | 0 | 0 | 0 | -
CCOc1ccc(-n2c(COc3ccccc3)nnc2SCc2nc3ccccc3[nH]2)cc1 | 0 | 0 | 0 | 0 | - | -
C=CCN1C(=O)[C@H](CC(=O)N2CCSCC2)[C@@]2(C(=O)OCC)CCCC=C12 | 0 | 0 | 0 | 0 | - | -
COc1ccc2nc(NC(=O)c3ccc([N+](=O)[O-])o3)sc2c1 | 0 | 0 | 0 | 0 | 57.5 | 50.8
CCOCc1nnc(NC(=O)c2cc(C(=O)OC)cc([N+](=O)[O-])c2)s1 | 0 | 0 | 0 | 0 | 0 | -
C[C@]12C(=O)N(c3ccc(Cl)cc3)C(=O)N1[C@@H]1c3ccccc3OC[C@@H]1[C@H]2c1ccccc1 | 0 | 0 | 0 | 0 | 55 | 0
COc1cc(NC(=O)c2ccccc2)c(C)cc1NC(=O)CSc1nnc(COc2ccccc2)n1Cc1ccco1 | 0 | 0 | 0 | 0 | - | -
O=[N+]([O-])c1c(Nc2ccccc2O)cc(Cl)c2nonc12 | 0 | 42 | 0 | 0 | 65 | 53
Cc1ccc(S(=O)(=O)c2c(C(=O)c3ccccc3)cnc3cc4c(cc23)OCCO4)cc1 | 0 | 0 | 0 | 0 | 70 | 0
CCOC(=O)[C@H]1[C@H]2COc3ccc(Br)cc3[C@@H]2N2C(=O)c3c(C)cc(C)cc3NC(=O)[C@@]12C | 0 | 0 | 0 | 0 | 68 | 0
CCCCn1c(=NC(=O)c2ccco2)c(C(=O)OCC)cc2c(=O)n3ccccc3nc21 | 0 | 0 | 0 | 0 | 0 | -
COc1ccc(NC(=O)c2cc(-c3cc(F)ccc3OC)n[nH]2)c(OC)c1 | 0 | 0 | 0 | 0 | 0 | -
C(=C\c1ccccc1)/CSc1nnc(COc2ccccc2)n1Cc1ccco1 | 0 | 0 | 0 | 0 | - | -
O=C(COC(=O)c1cc([N+](=O)[O-])ccc1NCCO)Nc1cccc(S(=O)(=O)N2CCCC2)c1 | 0 | 0 | 0 | 0 | 70.4 | 69.3
COc1cccc(-n2c(CN3CCN(c4ccccc4)CC3)nc3ccc([N+](=O)[O-])cc3c2=O)c1 | 0 | 0 | 0 | 0 | 71.5 | 31.1
SMILES | NPR1 activator | GC-B act | ADAM10 inh | ADAM17 inh | FAS TE block | FAS-TE conf
COc1cc(C(=S)N2CCCC2)ccc1OS(=O)(=O)c1ccc(NC(C)=O)cc1 | 0 | 0 | 0 | 0 | 0 | -
COc1cccc(-c2cc(C(=O)Nc3ccc([N+](=O)[O-])cn3)c3ccccc3n2)c1 | 0 | 0 | 0 | 0 | 52 | 0
c1ccc(-c2c[nH]c3cccc(C4CCCCC4)c23)cc1 | 0 | 0 | 0 | 0 | - | -
CC(C)N1C(=O)S/C(=C\c2ccc(-c3ccc(Cl)c(C(=O)O)c3)o2)C1=O | 0 | 0 | 0 | 0 | 69.0 | 75.0
CCOC(=O)CNC(=O)CN1CCCN(S(=O)(=O)c2ccc(Br)s2)CC1 | 0 | 0 | 0 | 0 | 0 | -
COc1ccc(-n2nc(C(=O)NCC(=O)N3CCN(c4cccc(Cl)c4)CC3)c3ccccc3c2=O)c(OC)c1 | 0 | 0 | 0 | 0 | 54.9 | 0
CCn1cc(C(=O)NCCc2ccccc2)c(=O)c2cc(S(=O)(=O)N(C)C)ccc21 | 0 | 0 | 0 | 0 | 0 | -
O=[N+]([O-])c1c(NCCCO)cc(Sc2ccc(Cl)cc2)c2nonc12 | 0 | 0 | 0 | 0 | 61 | 49
Cc1cccc([C@@H]2[C@@H]3C(=O)N(Cc4ccccc4)C(=O)[C@@H]3[C@]3(Cc4ccc(Cl)cc4)C(=O)N(c4ccccc4)C(=O)N23)c1 | 0 | 0 | 0 | 0 | 93 | 0
Cc1ccc2c(c1C)-c1c(ccc(C)c1C)C(=O)C2=O | 0 | 0 | 0 | 0 | 61.1 | 56.0
Cc1ccc(-n2c(SCC(=O)C(C)(C)C)nnc2-c2cccc(C)c2)cc1 | 0 | 0 | 0 | 0 | - | -
CCn1cc(C(=O)NCCC2=CCCCC2)c(=O)c2cc(S(=O)(=O)N(C)C)ccc21 | 0 | 0 | 0 | 0 | 79.8 | 82.5
CN(Cc1ccc(C(C)(C)C)cc1)C(=O)Cc1ccc(S(=O)(=O)N2CCOCC2)s1 | 0 | 0 | 0 | 0 | 85.1 | 89.1
O=[N+]([O-])c1cccc(S(=O)(=O)Nc2nc3ccccc3nc2Nc2cccc(S(=O)(=O)N3CCCCC3)c2)c1 | 0 | 0 | 0 | 0 | 82 | 0
CCOC(=O)CCSc1nc2c(c(C(F)(F)F)c1C#N)CCC2 | 0 | 0 | 0 | 0 | 71 | 65
O=C(CC1C[C@H](C(=O)N2CCOCC2)[C@@]2(CCC3CCCC3)c3[nH]c4ccccc4c3CCN2C1=O)NCC12CC3CC(CC(C3)C1)C2 (some centres undefined) | 0 | 0 | 0 | 0 | 89 | 0
Cc1coc(NC(=O)CSc2nc(-c3ccncc3)cc(C(F)(F)F)c2C#N)n1 | 0 | 0 | 0 | 0 | 55 | 37
CC(C)(C)C(=O)OC12CCCN(C1)/C(=C/c1cccnc1)C2 (centres undefined) | 0 | 0 | 0 | 0 | - | -
Cc1cccc(COC[C@H](CC(C)C)N2CCN(C(=O)c3ccc(C(C)(C)C)cc3)CCC2=O)c1 | 0 | 0 | 0 | 0 | 54 | 45
COc1ccc(CC(=O)Oc2ccc(C(C)(C)C)cc2)cc1S(=O)(=O)N1CCOCC1 | 0 | 0 | 0 | 0 | 60 | 0
Cc1ccc(-c2nnc(NCc3nc4ccccc4[nH]3)c3ccccc23)cc1S(=O)(=O)N1CCCCC1 | 0 | 0 | 0 | 0 | 69 | 0
